Records with an inconclusive call do not appear. A call without a number means that no potency is given here. Active and inactive are the calls of the source. Calls follow the shape of the dose curve; as a rule, active = well fitted cell-killing curve with a large enough effect; inconclusive = small, poorly fitted or top-dose-only effect, or effect the other way; inactive = flat fitted curve, though single readings scatter.
Potency is read from the fitted curve at half-maximal effect.

The subject of this test is CAOV3. As to the kind of experiment: Primary qHTS to identify gynecologic anti-cancer compounds using libraries of approved drugs and bioactive compounds (AID 1345084). Also: nearly all actives have a fitted effect of over 55% in size. The conditions noted are these: Gynecologic cancer cell panel viability, ATPlite luminescence, 48 h; series mostly up to 57.5 µM. From the text: National Center for Advancing Translational Sciences [NCATS] Assay Overview: Chemotherapeutic drug responses vary from cancer to cancer and from patient to patient. These variations could be caused by a number of factors including patient genomic background, tumor mutations, tumor heterogeneity, and aspects of drug treatment. Chemotherapeutic drug resistance is also a common issue and can lead to ineffective treatment and patient death. Here we have profiled the cell killing effects of thousands of compounds to characterize the responses in three gynecological cancers, identify cancer-selective compounds, and understand the diversity of responses to these compounds from pan-cancer suppressors to single cell line selective compounds. In this assay, we screened a 7,914 compound drug library that included approved drug and bioactive compounds in six ovarian, three cervical, and […] placental cancer cell lines using the ATPlite assay for cell viability. […] The cervical cancer cell lines included HeLa, Ca Ski, and C-33 A. The placental cancer cell lines included JEG-3. HEK 293T cells were used as the control cell line to determine the selectivity index. ATPlite is a luminescence based assay reliant on the conversion of a luciferase substrate to light in the presence of ATP. As a cytotoxic compound will suppress growth and decrease the number of cells, the concentration of ATP will decrease, and less light signal will be detected in the well.
Assay Protocol Summary: 1,000 cells in 4 uL of media were dispensed into white, solid bottom 1536-well plates using a Multidrop Combi (Thermo Scientific). The Assay plates were incubated for 16 hours at 37 C with 5% CO2 in assay plates, followed by the addition of 23 nL of DMSO or drug dissolved in DMSO. Each compound was assayed in five concentrations (0.092, 0.46, 2.3, 11.5, and 57.5 uM), using the automated Wako 1536 Pin Tool workstation and incubated at 37 C with 5% CO2 48 hours. 4 uL of ATPlite, the ATP monitoring reagent, was then added to the each well of the assay plates using the Multidrop Combi reagent dispenser followed by incubation for 15 minutes at room temperature. The resulting luminescence was measured using the ViewLux plate reader.
For `Oc1ccc([C@@H]2Oc3ccc(O)cc3[C@@H]3CCC[C@@H]32)cc1`, the Potency result was “inactive”.

For `Nc1ccn(C2CO[C@H](CO)O2)c(=O)n1` (stereo partly drawn), the Potency entry is “inactive”. `COc1ccc(S(=O)(=O)Nc2cccnc2Nc2ccc(O)cc2)cc1`: the Potency entry is “inactive”. For the compound `c1cncc(CN2CCC(n3ncc4c(N5CCOCC5)nc(-c5ccc6[nH]ccc6c5)nc43)CC2)c1`, the Potency is 28.2 µM (active). As for `Cn1cnc2c(F)c(Nc3ccc(Br)cc3F)c(C(=O)NOCCO)cc21`, the Potency entry was “inactive”. For `CC(C)C[C@H](NC(=O)[C@@H](NC(=O)c1cccc(-c2ccccc2)n1)[C@@H](C)O)B(O)O` the value was 0.282 µM (active); for `CC(C)n1cnc2c(NCCc3ccc(O)cc3)nc(-c3csc4ccccc34)nc21`, “inactive”; for `CCN(CC)Cc1ccc2cc(COC(=O)Nc3ccc(C(=O)NO)cc3)ccc2c1`, 7.94 µM (active). For `Cc1cnc(Nc2ccc(CN3CCOCC3)cc2)nc1Nc1cccc(S(=O)(=O)NC(C)(C)C)c1` the value was 7.94 µM (active); for `C[C@H](O)[C@@H]1C(=O)N2C(C(=O)O)=C(S[C@@H]3CN[C@H](CNS(N)(=O)=O)C3)[C@@H](C)[C@@H]12`, “inactive”. With `O=C(Nc1ccc(Oc2ccnc3[nH]ccc23)c(F)c1)c1cccn(-c2ccc(F)cc2)c1=O` the entry was “inactive”.

For `C[C@H]1[C@@H](OC(=O)CCC(=O)O)O[C@@H]2O[C@@]3(C)CC[C@@H]4[C@H](C)CC[C@@H]1[C@@]24OO3`, the Potency result was “inactive”.

In the case of `CC1(C)O[C@@H]2C[C@H]3[C@@H]4CCC5=CC(=O)C=C[C@]5(C)[C@@H]4[C@@H](O)C[C@]3(C)[C@]2(C(=O)CO)O1`, the Potency entry was “inactive”. With `C=CC(=O)Nc1ccc2ncnc(Nc3ccc(OCc4cccc(F)c4)c(Cl)c3)c2c1` the figure was 35.5 µM (active). With `CN1CCc2c(c3ccccc3n2Cc2ccc(C(=O)NO)cc2)C1`, the Potency result was “inactive”. For `CN(C)CC(=O)N1CCC(c2ccc(NC(=O)c3ncc(C#N)[nH]3)c(C3=CCCCC3)c2)CC1` the value was “inactive”; for `C[N+]1(C)[C@@H]2C[C@@H](OC(=O)C(O)(c3cccs3)c3cccs3)C[C@H]1[C@@H]1O[C@@H]12`, “inactive”; for `CCn1c(=O)c2c(nc(C=Cc3ccc(OC)c(OC)c3)n2C)n(CC)c1=O`, “inactive”. For `Cc1ccccc1C(=O)Nc1ccc(C(=O)N2CCCC(O)c3cc(Cl)ccc32)c(C)c1` (stereo not drawn) the value was “inactive”; for `CS(=O)(=O)N1CCc2c(-c3cnc(N)nc3)nc(N3CCOCC3)nc21`, “inactive”. With `c1ccc2c(Oc3nc(Nc4ccc(N5CCOCC5)cc4)c4ncn(C5CCCCC5)c4n3)cccc2c1` the entry was “inactive”; with `FC(F)(F)c1ccc(Nc2nc3ccc(Oc4ccnc(-c5ncc(C(F)(F)F)[nH]5)c4)cc3[nH]2)cc1`, “inactive”. For the compound `Cc1coc2c1C(=O)C(=O)c1c-2ccc2c(C)cccc12`, the Potency entry was “inactive”. On to `O=C(O)c1ccc(Nc2ncc3c(n2)-c2ccc(Cl)cc2C(c2c(F)cccc2F)=NC3)cc1`, for which the Potency result was “inactive”.

Take `CCOC(=O)[C@@H](N)Cc1ccc(-c2cc(O[C@H](c3ccc(Cl)cc3-n3ccc(C)n3)C(F)(F)F)nc(N)n2)cc1`: the Potency result is “inactive”. For `CCCCOc1ccc(C(=O)Nc2ccc(F)cc2F)cc1` the value was “inactive”; for `CC(O)(C#Cc1ccc2c(c1)N(c1nc(N)ncc1Cl)CC2)c1nccs1` (stereo not drawn), “inactive”. Consider `Cc1cn([C@@H]2O[C@H](CO)[C@@H](O)[C@H]2F)c(=O)[nH]c1=O`, for which the Potency entry was “inactive”. Consider `N[C@H]1CN(c2c(F)cc3c(=O)c(C(=O)O)cn(C4C[C@@H]4F)c3c2Cl)CC12CC2` (stereo partly drawn), for which the Potency result is “inactive”.

Regarding `Cc1ccc(-n2[nH]c(C)c(N=Nc3cccc(-c4cccc(C(=O)O)c4)c3O)c2=O)cc1C`, the Potency result was “inactive”. With `O=C(Nc1cc2cc[nH]c2cn1)c1ccccc1` the figure was 1.78 µM (active); with `CCC[C@H]1C[C@H](C(=O)N[C@@H]([C@@H]2O[C@@H](SC)[C@@H](O)[C@@H](O)[C@@H]2O)[C@H](C)Cl)N(C)C1`, “inactive”. With `CC1=C(C(=O)Nc2cc3cn[nH]c3cc2F)C(c2ccc(Cl)cc2F)N=C(c2ccnc(Cl)c2)N1` (stereo not drawn) the entry was “inactive”.
